Source: PubChem
Most compounds without a hit are left out; they make up all but 18% or so of the library.
DT40 TDP1 CPT: growth inhibition of DT40 Tdp1-/-;hTDP1 cells with camptothecin (screen for TDP1 inhibitors); 420,000 tested, 12% active; Potency, µM (highest dose often 46.2 µM), for inactives: top-dose activity change, negative = growth inhibition, actives largely listed as inhibitors; chicken DT40 Tdp1-/-;hTDP1 cells + 20 nM CPT, ATP luminescence, 48 h; note: potency is the fitted concentration of half-maximal effect; nearly all actives have a fitted effect of over 55% in size
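Chicken DT40 Tdp1-/- cells complemented with human TDP1, 400 cells/well, exposed to compounds plus 20 nM camptothecin for at least 48 h at 37 C; viability read as ATP content by CellTiter-Glo luminescence.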
Six1-Eya2 inh: blocks human Six1 binding to Eya2; AlphaScreen GST-Six1/His-Eya2 binding, biochemical; hits give low values; Q15475+O00167; AID 651725; 360,000 tested, 0.56% active; activity change, % (no concentration beside the values); in the data active = activity change below about -65%; inconclusive = mostly about -30% to -63%
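AlphaScreen luminescence read after one hour at 37 °C in darkness. Pin-transferred compounds met GST-Six1 and His-Eya2 protein (5X stock 250 nM/500 nM) plus glutathione donor and Ni-chelate acceptor beads (5X, 50 ug/mL).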
TDP1 block: TDP1 (human) enzyme inhibition; 350,000 tested, 0.28% active; recombinant TDP1, AlphaScreen DNA substrate cleavage; Q9NUW8; AID 485290; Potency, µM (highest dose often 130 µM), for inactives: top-dose activity change, negative = inhibition, usual class: inhibitors; note: potency is the fitted concentration of half-maximal effect; nearly all actives have a fitted effect of over 40% in size
Target sequence (Q9NUW8 whole entry, looked up): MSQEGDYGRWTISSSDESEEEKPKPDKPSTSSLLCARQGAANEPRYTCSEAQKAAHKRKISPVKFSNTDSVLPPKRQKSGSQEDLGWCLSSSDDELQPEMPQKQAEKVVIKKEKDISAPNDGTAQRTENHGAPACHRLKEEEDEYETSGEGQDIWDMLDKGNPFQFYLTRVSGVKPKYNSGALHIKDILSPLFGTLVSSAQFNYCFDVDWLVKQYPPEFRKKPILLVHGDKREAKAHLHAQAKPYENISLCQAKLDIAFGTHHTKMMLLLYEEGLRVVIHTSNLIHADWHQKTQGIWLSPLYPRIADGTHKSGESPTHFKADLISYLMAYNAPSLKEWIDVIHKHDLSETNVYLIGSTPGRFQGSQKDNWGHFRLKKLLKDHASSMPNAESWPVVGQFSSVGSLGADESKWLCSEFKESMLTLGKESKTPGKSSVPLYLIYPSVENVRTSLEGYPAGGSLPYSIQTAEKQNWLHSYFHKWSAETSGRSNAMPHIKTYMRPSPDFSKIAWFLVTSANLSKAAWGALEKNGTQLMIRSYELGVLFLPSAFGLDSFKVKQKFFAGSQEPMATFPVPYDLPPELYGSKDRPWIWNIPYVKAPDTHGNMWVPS
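Compounds were preincubated with Tdp1 (1 nM final) for 15 min at room temperature before substrate (15 nM final) started a 5 min reaction; beads (10 ug/ml final) were then added for 10 min before AlphaScreen detection.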
IL1B secr inh: inflammasome signaling inhibition, IL-1 beta readout | THP-1 LPS/ATP IL-1B secretion, AlphaLISA, 16 h; hits give low values | activity change, % at 57.5 µM | 360,000 tested, 4.7% active | AID 743279; in the data active = activity change below about -50%; inconclusive = mostly about -30% to -49%
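Secreted IL-1B measured by AlphaLISA bead assay after 16 h compound exposure of THP-1 cells; compounds (final up to 57.5 uM) added 1 h before LPS (250 ng/mL) and ATP (1.25 mM) stimulation; lower signal means less secretion.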
TDP1 cell noCPT: qHTS for Inhibitors of human tyrosyl-DNA phosphodiesterase 1 (TDP1): qHTS in cells in absence of CPT | DT40 Tdp1-/- hTDP1 cells, no CPT, ATP luminescence, 48 h | Potency, µM (highest dose often 46.2 µM), inactives show at the highest dose activity change, negative = growth inhibition, hits mostly inhibitors | 420,000 tested, 15% active | AID 686978, 2013; note: potency is the fitted concentration of half-maximal effect; nearly all actives have a fitted effect of over 55% in size
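Camptothecin absent (DMSO only). Human TDP1-complemented DT40 knockout cells, 400 cells/well, 37 °C for minimum 48 hr; ATP measured via CellTiter-Glo, 30 min dark incubation, luminescence.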
CtBP-E1A blk: CtBP/E1A binding inhibition. AlphaScreen GST-E1A/His-CtBP binding, 1536-well; hits give low values. activity change, % (no concentration beside the values). 340,000 tested, 0.49% active. AID 651724; in the data active = activity change below about -65%; inconclusive = mostly about -30% to -63%
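AlphaScreen with 125 nM GST-E1A and 125 nM His-CtBP (5X stocks) in Tris pH 8.0, 300 mM NaCl, BSA, Tween 20, TCEP. Compounds preincubated 2 h at 37 deg C, then glutathione donor/nickel acceptor beads added for 1 h at 37 deg C in dark.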
Starred values were filed as active, the others as inactive; [ ] = dose if it differs, or a comment. Unless noted, calls come from the whole dose curve; as a rule, active = well fitted curve in the direction sought with a large enough effect; inconclusive = small, poorly fitted or top-dose-only effect, or another doubt; inactive = no such curve, though single readings can be large; an effect the other way counts as inactive or inconclusive. % is set by controls: 0 for no effect and ±100 for the full control effect.

Cc1cccc(-c2noc(CN(C(=O)c3c(-c4ccccc4Cl)noc3C)C(C)C)n2)c1 was read as DT40 TDP1 CPT 21µM*, Six1-Eya2 inh -6, TDP1 block 6%, IL1B secr inh -14, TDP1 cell noCPT 18µM* and CtBP-E1A blk -2.
`COC(=O)C1=C(C)NC(=O)NC1c1cn(-c2ccccc2)nc1-c1ccc(OC)c(Cl)c1` (stereo not given) gave DT40 TDP1 CPT inconclusive, TDP1 block 7% and TDP1 cell noCPT 21µM*.
`CN(C)S(=O)(=O)N1CCC(Oc2ccc(C(=O)NC3Cc4ccccc4C3)cc2)CC1` gave DT40 TDP1 CPT inconclusive, Six1-Eya2 inh 1, TDP1 block 6%, IL1B secr inh 17 and TDP1 cell noCPT 16µM*.
`Cc1sc(NC(=O)Cc2ccc3c(c2)OCO3)nc1-c1ccc2c(c1)CCN2C(=O)c1cccc(F)c1` gave DT40 TDP1 CPT 12µM*, Six1-Eya2 inh -8, TDP1 block 3%, IL1B secr inh 5, TDP1 cell noCPT 9.2µM* and CtBP-E1A blk -4.
CCCCCCCN1C2=NCCCN2c2ccccc21 was read as DT40 TDP1 CPT 2.6µM*, Six1-Eya2 inh 0, TDP1 block -4%, IL1B secr inh -72*, TDP1 cell noCPT 2.3µM* and CtBP-E1A blk -1.
Screening CC1CCCC(C)N1C(=O)COC(=O)c1ccco1 (stereo not given) returned DT40 TDP1 CPT 1%, Six1-Eya2 inh 3, TDP1 block -6%, IL1B secr inh 4, TDP1 cell noCPT -4% and CtBP-E1A blk -4.
Screening COc1cccc(CSc2nc3n(n2)C(CC(C)C)C(C(=O)Nc2ccccc2OC)=C(C)N3)c1 (stereo not given) returned DT40 TDP1 CPT 18µM*, TDP1 block 5% and TDP1 cell noCPT 13µM*.
CCCNC(=O)Cn1c(=O)/c(=C\c2ccc(-c3cccc([N+](=O)[O-])c3)o2)s/c1=C\C(=O)C(C)(C)C was read as DT40 TDP1 CPT 23µM*, Six1-Eya2 inh 1, TDP1 block 8%, IL1B secr inh 9, TDP1 cell noCPT 23µM* and CtBP-E1A blk 1.
For CN(CC(=O)Nc1cccc(F)c1)C(=O)Cc1n[nH]c(=O)c2ccccc12 the results were DT40 TDP1 CPT inconclusive, Six1-Eya2 inh 1, TDP1 block 1%, IL1B secr inh -3, TDP1 cell noCPT 0% and CtBP-E1A blk 1.
Screening NNC(=O)CNC(c1ccccc1)c1cc(Br)ccc1NC(=O)c1ccccc1Br (stereo not given) returned DT40 TDP1 CPT -5%, Six1-Eya2 inh -2, TDP1 block 3%, IL1B secr inh -24, TDP1 cell noCPT -6% and CtBP-E1A blk 1.
`C=CCn1cnc2c(c1=O)c1nc3ccccc3nc1n2/N=C/c1ccccn1` gave DT40 TDP1 CPT 16µM*, Six1-Eya2 inh -19, TDP1 block 1%, IL1B secr inh -65*, TDP1 cell noCPT 21µM* and CtBP-E1A blk -23.
Screening NC(N)=NCCN1CCCCCCC1 returned DT40 TDP1 CPT inconclusive, TDP1 block 8%[56.1 µM] and TDP1 cell noCPT -27%.
For COc1ccc(-c2csc3nc(C)nc(N4CCN(C(C)=O)CC4)c23)cc1OC the results were DT40 TDP1 CPT -25%, Six1-Eya2 inh 1, TDP1 block 1%, IL1B secr inh 0, TDP1 cell noCPT inconclusive and CtBP-E1A blk -16.
`Fc1ccc(-n2cc(-c3ccccc3)c3c(NN4CCOCC4)ncnc32)cc1` gave DT40 TDP1 CPT inconclusive, Six1-Eya2 inh -14, TDP1 block 2%, IL1B secr inh -73*, TDP1 cell noCPT 23µM* and CtBP-E1A blk -7.
Screening COc1cccc(Cn2c(CNS(=O)(=O)c3ccc(F)c(Cl)c3)nc3cccnc32)c1 returned DT40 TDP1 CPT inconclusive, TDP1 block 7% and TDP1 cell noCPT 10µM*.
Screening COc1ccc(CNc2nn3c(-c4cccc(C(=O)N(C)C)c4)cnc3s2)cc1 returned DT40 TDP1 CPT 23µM*, Six1-Eya2 inh -20, IL1B secr inh inconclusive, TDP1 cell noCPT 18µM* and CtBP-E1A blk -16.
Nc1ccc(Oc2ccccc2-c2ccccc2)cc1 was read as DT40 TDP1 CPT 5%, Six1-Eya2 inh -19, IL1B secr inh -57*, TDP1 cell noCPT -27% and CtBP-E1A blk -21.
Screening CC(C)C(=O)N1CCN(c2ccc(NC(=O)c3ccc([N+](=O)[O-])o3)cc2)CC1 returned DT40 TDP1 CPT 2.1µM*, Six1-Eya2 inh 0, TDP1 block 6%, IL1B secr inh -104*, TDP1 cell noCPT 12µM* and CtBP-E1A blk 0.
Screening CN(C)S(=O)(=O)c1cccc(NC(=O)c2cc(-c3cccs3)nn2-c2ccccc2)c1 returned DT40 TDP1 CPT inconclusive, Six1-Eya2 inh inconclusive, TDP1 block -2%, IL1B secr inh 0, TDP1 cell noCPT 15µM* and CtBP-E1A blk inconclusive.
`COc1cc(O)c(C(CCN2CCOCC2)c2ccc3c(c2)OCO3)c(OC)c1` (stereo not given) gave DT40 TDP1 CPT inconclusive, Six1-Eya2 inh -16, TDP1 block 13%, IL1B secr inh -23, TDP1 cell noCPT inconclusive and CtBP-E1A blk -8.
Cn1ccc2c(N3CCCC3)cc3c(c21)C1CCC3O1 (stereo not given) was read as DT40 TDP1 CPT inconclusive, Six1-Eya2 inh -23, IL1B secr inh -1, TDP1 cell noCPT inconclusive and CtBP-E1A blk -20.
CN(CCCNC(=O)CCC(=O)N1CCOc2ccccc21)Cc1ccccc1 was read as DT40 TDP1 CPT 5%, Six1-Eya2 inh 0, IL1B secr inh -25, TDP1 cell noCPT 3% and CtBP-E1A blk 10.
CN(C(=O)COC(=O)/C=C/c1ccc2ccccc2n1)C1CCS(=O)(=O)C1 (stereo not given) was read as DT40 TDP1 CPT inconclusive, Six1-Eya2 inh -2, TDP1 block 3%, IL1B secr inh -106*, TDP1 cell noCPT inconclusive and CtBP-E1A blk -26.
For CC1(C(=O)N2CCCCC2)CCN1C(=O)C1(c2ccccc2)CC1 (stereo not given) the results were DT40 TDP1 CPT 1%, Six1-Eya2 inh 0, IL1B secr inh 21, TDP1 cell noCPT -6% and CtBP-E1A blk 0.
`C=CCOc1ccc(C(=O)NC2CCCCC2)cc1` gave DT40 TDP1 CPT -6%, Six1-Eya2 inh 2, TDP1 block 7%, IL1B secr inh inconclusive, TDP1 cell noCPT -13% and CtBP-E1A blk -1.
For CC(=NNC(=S)N1CCC1)c1ccccn1 the results were DT40 TDP1 CPT -111%, Six1-Eya2 inh -91*, IL1B secr inh 0, TDP1 cell noCPT -114% and CtBP-E1A blk -95*.
